Assay outcomes deposited in PubChem BioAssay by National Center for Advancing Translational Sciences (NCATS).
Sampled rows, rich in hits. Any-hit rate of the full collection: about 20%.
Shiga toxin inh: A qHTS for Small Molecule Inhibitors of Shiga Toxin | Vero cells, Shiga toxin protein synthesis inhibition reporter | inhibition, % at 38.7 µM | actives 9.2% (n = 290,000) | AID 2315, 2010; in the data active = inhibition mostly above about 28%, no sharp cut-off; inactive = mostly below about 43%; also: 0% is about no effect
Pf growth 96h: Primary qHTS for delayed death inhibitors of the malarial parasite plastid, 96 hour incubation; P. falciparum luciferase reporter growth, 96 h; Potency, µM (titrated, usually from 28.7 µM), without a hit: top-dose activity change, negative = inhibition, most hits filed as inhibitors; actives 6.9% (n = 320,000); also: potency is read from the fitted curve at half-maximal effect; % is scaled to controls: 0 for no effect and ±100 for the full control effect
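P. falciparum expressing integrated firefly luciferase grown in erythrocytes (2% hematocrit, 0.05% parasitemia final) with compounds for 96 hours at 37 C, 5% CO2. Growth inhibition read as loss of luminescence after adding luciferase detection reagent.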
HCMV antiviral: qHTS Assay for inhibitors of the human cytomegalovirus (HCMV) | HFF cells, HCMV-luciferase reporter, 72 h; active compounds read low | activity change, negative = inhibition, % at 57.5 µM | actives 4.5% (n = 410,000) | AID 1259415, 2018; in the data active = activity change below about -60%; inconclusive = no clear call, values can overlap the other calls; inactive = above about -39%; also: % is scaled to controls: 0 for no effect and ±100 for the full control effect
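Two-dose cell screen: HFF monolayers treated with compounds and infected with luciferase-expressing HCMV at 1 PFU/cell, 72 h at 37C, then lysed for luciferase measurement.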
Cycloheximide cs: Cycloheximide Counterscreen for Small Molecule Inhibitors of Shiga Toxin. max response, %. cell reporter, cycloheximide protein synthesis inhibition counterscreen. actives 12% (n = 300,000); in the data active = max response mostly above about 13%, no sharp cut-off; inactive = mostly below about 14%; also: read at 38.3 µM for the half of the compounds with a filed dose; 0% is about no effect
Pf growth 48h: Primary qHTS for delayed death inhibitors of the malarial parasite plastid, 48 hour incubation | P. falciparum luciferase growth in erythrocytes, 48 h | actives 5.9% (n = 310,000) | Potency, µM (titrated, usually from 28.7 µM), for inactives: at the top dose activity change, negative = inhibition, hits mostly inhibitors; also: potency is read from the fitted curve at half-maximal effect; % is scaled to controls: 0 for no effect and ±100 for the full control effect
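First compound was added to culture medium, then infected red cells at 0.1% parasitemia and 2% hematocrit (final). After incubation at 37 C under 5% CO2, luciferase detection reagent was dispensed and light output recorded.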
Numbers without * were called inactive; ? = inconclusive; · = no result given. Unless noted, calls follow the shape of the dose curve; as a rule, active = well fitted inhibition curve with a large enough effect; inconclusive = small, poorly fitted or top-dose-only effect, or another doubt; inactive = no such curve, though single readings can be large or run the other way.

SMILES	Shiga toxin inh	Pf growth 96h	HCMV antiviral	Cycloheximide cs	Pf growth 48h
CCN(CC)S(=O)(=O)c1ccc(C(=O)Nc2ccc(Cc3ccncc3)cc2)cc1	-25.9	3.9%	-86.8*	-1.6	?
COc1cccc(NC(=O)c2cccc(C)c2[N+](=O)[O-])c1	125.4*	?	15.1	27.6*	72.6%
COC(=O)CN1C(=O)C(C)(C)Oc2ccc(C(=O)Nc3ccccc3F)cc21	6.4	34.4%	-33.7	14.2	10.8%
Cc1ccc(S(=O)(=O)Nc2cccc(-c3ccc(N4CCC(C)CC4)nn3)c2)s1	·	·	38.5	·	·
Cc1nc(/C(N)=N/OC(=O)c2ccc(Cl)cc2)c(C(F)(F)F)o1	45.9*	44.4%	3.3	45.8*	38.4%
Cc1cccc2cc(CN(Cc3nnnn3C3CCCCC3)C3CCCC3)c3nnnn3c12	13.2	·	-32.6	-3.4	11.7µM*
CCCCOc1ccc(C(=O)N/C(=C/C=C/c2ccccc2)C(=O)NC)cc1	27.0	179.7%	-2.6	10.5*	36.9%
CC(C)c1cc(C(=O)N2CCCC(CCC(=O)N3CCN(c4ccccn4)CC3)C2)no1 (centres undefined)	18.2	?	-61.7*	-1.2	?
CN(C)c1nc(N)nc(CSc2nnnn2-c2ccc(Cl)cc2)n1	·	·	0.4	·	·
COc1ccc(NC(=O)C(=O)N/N=C(\C)CC(=O)Nc2ccccn2)c(OC)c1	17.4	0.0%	-38.4	0.7	17.6%
CC(=O)c1c(C)[nH]c(C2=NNC(=NCc3ccccc3)SC2)c1C	22.8	-36.6%	26.6	14.7	?
CC(C)(c1ccccc1)c1ccc(OCCCNCCO)cc1	5.1	2.08µM*	-38.8	9.6	·
O=C(NC1CCCCC1)c1cc2cc(Br)ccc2o1	75.7*	-25.2%	?	58.3*	57.6%
Cc1ccc(NC(=O)CSc2ncnc3c2sc2ccccc23)cc1C	·	·	5.1	·	·
CCCCn1c(=O)[nH]c(=O)c2c1nc(-c1ccc(OCCC)c(OCC)c1)n2CCOC	-7.0	?	-27.6	0.7	9.28µM*
Cn1cc2cc([N+](=O)[O-])ccc2n1	12.8	29.3%	-18.8	9.1	20.7%
CN1OC(C)(CC(=O)NCCc2ccccc2)N=C1c1ccccc1F (centres undefined)	·	·	36.7	·	·
CCCc1ccc(OCc2nc(-c3ccc(NC(=O)c4cccs4)cc3)no2)cc1	176.2*	?	?	80.3*	1.85µM*
Cc1cc(C(=O)CN2C(=O)NC(C)(c3cccc(Br)c3)C2=O)c(C)n1Cc1ccco1 (centres undefined)	4.1	10.3%	7.1	1.9	1.47µM*
O=C(c1ccccc1)c1ccc2nc(-c3ccc(NC(=O)c4ccccc4Br)cc3)[nH]c2c1	16.4	?	-25.0	15.3	?
O=S(=O)(c1cccc2ccccc12)N1CCC2CC1c1cc(-c3ccc4c(c3)OCO4)ccc12 (centres undefined)	·	·	19.6	·	·
CCOc1ccc(NC(=O)c2sc3nc4c(c(-c5ccc(OC)cc5)c3c2N)C(=O)CC(C)(C)C4)cc1	·	·	-19.6	·	·
Cn1c(O)c(N=NC(=O)CNC(=O)c2cccnc2)c2ccccc21	-1.0	37.2%	-5.0	-2.5	13.7%
Cc1c(Cl)cccc1NC(=O)Cn1cnc(S(=O)(=O)N2CCCC2)c1	21.9	7.38µM*	-8.8	-0.6	-0.3%
CCc1cc(-c2n[nH]c(CCC(=O)O)c2-c2nc3ccccc3n2C)c(O)cc1O	11.4	?	-6.5	1.8	12.5%
SMILES	Shiga toxin inh	Pf growth 96h	HCMV antiviral	Cycloheximide cs	Pf growth 48h
CN(CC(=O)N1CCCCC1)S(=O)(=O)c1cccc2nsnc12	10.9	?	-25.0	-5.2	?
CC(C)(C)OC(=O)NCCCC[C@H](NC(=O)c1nc[nH]c1C(=O)N1CCN(c2ccccc2)CC1)C(=O)OC(C)(C)C	3.4	13.1µM*	21.0	-4.7	11.7µM*
COc1ccc(C(=O)NC(=S)NCc2ccc(-c3nc4ccccc4o3)cc2)cc1OC	8.4	·	-38.7	12.6	-13.5%
CC(Nc1nc2ccccc2n2cnnc12)c1ccccc1 (centres undefined)	35.3*	-18.8%	-35.8	19.8*	-24.2%
CCOC(=O)N1CCN(C(=O)CN(Cc2ccccc2)S(C)(=O)=O)CC1	10.6	244.4%	52.5	-1.8	-5.9%
Cc1ccc(NC(=S)N(CCN2CCOCC2)Cc2ccccc2F)cc1Cl	10.7	?	?	3.0	11.7µM*
CC(C)CN1CCNC(=O)C1CC(=O)NCCCN1CCCc2ccccc21 (centres undefined)	-9.0	?	-12.6	5.9	-1.9%
Cc1noc(C)c1C(=O)OCC(=O)Nc1cccc(S(=O)(=O)N(C)C)c1	17.1	14.5%	-29.6	13.0	26.4%
Cc1cc(C)c(NC(=O)CSc2nccn2Cc2ccco2)c(C)c1	·	·	22.9	·	·
COCCn1nnnc1C(C(C)C)N1CCCC(C)C1 (centres undefined)	-2.8	0.0%	?	2.6	-6.8%
COc1cccc(Cn2c(=O)n(Cc3ccccc3)c(=O)c3c2c2cc(OC)ccc2n3C)c1	·	·	16.5	·	·
Cc1cc(C)nc(SCc2csc(N)n2)n1	64.3	-61.3%	25.9	27.6*	44.6%
O=C(OCC(=O)N1CCCC1)c1cccc(Br)c1	54.5*	-1.6%	-30.3	19.6*	31.5%
O=C(/C=C/Nc1ccc(F)c(F)c1)c1ccc(Br)cc1	92.7*	43.4%	111.7	56.6*	288.9%
Cc1cc(N)nc(C)c1C#N	10.1	38.4%	-8.7	-1.5	7.1%
CCCC1CCC(c2ccc(OCC)cc2)=CC1=O (centres undefined)	33.9*	10.7%	53.1	43.4*	206.8%
CCc1nnc(NC(=O)CSc2ccc(-c3nc4ccccc4[nH]3)cn2)s1	82.9*	69.2%	-93.6*	26.5*	4.3%
Cc1c(C(=O)N2CCOCC2)sc(NC(=O)c2ccc3c(c2)OCO3)c1C#N	-4.8	35.7%	-9.5	-2.8	-4.2%
COC(=O)c1cc2c(C)nn(-c3ccccc3)c2s1	9.7	?	32.4	14.2	38.4%
COc1ccc(C[C@@H]2CN3C(=NC[C@@H]3Cc3ccc(O)cc3)N2C[C@H](C)NC(=O)CCC2CCCCC2)cc1	20.6	0.738µM*	·	-3.3	1.17µM*
COc1cccc2sc3ccc(C#CC4(O)CCCCC4)cc3c(=O)c12	43.4*	?	30.0	38.9*	39.4%
CCc1cccc(NC(=O)c2coc(=O)c3ccccc23)c1	·	·	0.8	·	·
Cc1ccc(CN2CCSc3ccc(C(=O)NCCCN4CCOCC4)cc32)cc1	-2.4	161.8%	-13.5	-2.5	?
Cc1ccc(NC(=O)C(C)SCc2ccccc2)cc1 (centres undefined)	82.1*	?	33.5	30.4*	17.1%
COc1ccc(-n2nnc3c(SCC(=O)NCc4ccco4)ncnc32)cc1	19.9	-23.9%	-2.8	19.1*	1.5%
CCOC(=O)[C@H]1[C@H]2COc3ccc(C)cc3[C@@H]2N2C(=O)CN(CC3CCCO3)C(=O)[C@@]12C (some centres undefined)	·	?	-4.2	·	16.3%
CCOc1ccc(S(=O)(=O)N2CCCCC2)cc1NC(=O)Cc1cccc(C(F)(F)F)c1	·	9.28µM*	6.0	·	?
Nc1nc(SCc2ccccc2)[nH]c(=O)c1-c1ccccc1	120.5*	1.4%	141.8	67.1*	55.7%
